Test results reported in the supplement of paper PMC7366291.
Structures can show the parent of a compound that is named as a salt. ± gives the standard deviation or the standard deviation of the averaged measurements.

Tests used:
Conditions in all cases: 25 µM; exposure: 24-48 hpf
[1] = tested on: Danio rerio Tg(wt1b:EGFP) embryo, pronephros; assay: glomerular separation, fold change vs DMSO control; higher = glomeruli further apart (abnormal)
Outline: (§1)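 Dechorionated Tg(wt1b:EGFP) zebrafish embryos were exposed to 25 μM compound in 0.5% DMSO, HEPES-buffered E3 with 0.003% PTU, from 24 to 48 hpf at 28.5°C. Pronephroi were imaged dorsally in agarose-filled 96-well plates (470 nm, 10 z-slices). On maximum projections, 16 reference points were set manually in Fiji and a macro computed distances and angles. Values more than 2 SD from the feature mean were excluded. Each feature is a fold change relative to the mean of same-day DMSO controls.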

[2] = tested on: Danio rerio Tg(wt1b:EGFP) embryo, pronephros; assay: glomerular width (mean of left and right), fold change vs DMSO control; higher = wider glomerulus
Outline: as §1

[3] = tested on: Danio rerio Tg(wt1b:EGFP) embryo, pronephros; assay: fraction of imaged embryos annotated as normal kidney; higher = less nephrotoxic; extreme values may be limits of the assay
Outline: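 Zebrafish embryos carrying Tg(wt1b:EGFP) were dechorionated and exposed to 25 μM compound (0.5% DMSO) between 24 and 48 hpf at 28.5°C. Their pronephroi were imaged by widefield fluorescence, and each embryo was classed by hand from maximum projections. The measure is the fraction of embryos per treatment falling in the normal-kidney category.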

[4] = tested on: Danio rerio Tg(wt1b:EGFP) embryo, pronephros; assay: pronephric angle neck segment to proximal convoluted tubule (mean of left and right), fold change vs DMSO control; higher = larger pronephric angle
Outline: as §1

| Structure (SMILES) | glomerular separation [1] | glomerular width [2] | fraction of imaged embryos annotated as normal kidney [3] | pronephric angle neck segment [4] |
| --- | --- | --- | --- | --- |
| CN(C)C(=O)C(CCN1CCC(O)(c2ccc(Cl)cc2)CC1)(c1ccccc1)c1ccccc1 [Loperamide hydrochloride] | 1.07 ± 0.32 | 1.04 ± 0.12 | 0.667 | 1.03 ± 0.065 |
| OCCN1CCN(CCCN2c3ccccc3C=Cc3ccccc32)CC1 [Opipramol dihydrochloride] | 0.662 ± 0.23 | 1.1 ± 0.043 | 0.75 | 1.02 ± 0.076 |
| COc1cc2nc(N3CCN(C(=O)C4CCCO4)CC3)nc(N)c2cc1OC (configuration not stated) [Terazosin hydrochloride] | 0.764 ± 0.26 | 1.04 ± 0.027 | 0.833 | 0.9878 ± 0.0069 |
| CCOC(=O)c1ccc(OC(=O)CCCCCNC(=N)N)cc1 [Gabexate mesilate] | 0.986 ± 0.37 | 0.986 ± 0.011 | 0.8 | 0.961 ± 0.013 |
| CCC1NC(=O)c2cc(S(N)(=O)=O)c(Cl)cc2N1 (configuration not stated) [Quinethazone] | 0.951 ± 0.37 | 1.05 ± 0.063 | 0.909 | 1.04 ± 0.027 |
| O=C(OCC(O)CO)c1ccccc1Nc1ccnc2cc(Cl)ccc12 (configuration not stated) [Glafenine hydrochloride] | 1.05 ± 0.26 | 1.02 ± 0.04 | 0.833 | 1.02 ± 0.017 |
| O=C(O)c1cn(-c2ccc(F)cc2)c2cc(N3CCNCC3)c(F)cc2c1=O [Sarafloxacin] | 1.17 ± 0.4 | 1.08 ± 0.039 | 0.455 | 1.02 ± 0.013 |
| Clc1ccc2c(c1)CCc1cccnc1C2=C1CCNCC1 [Desloratadine] | 0.811 ± 0.28 | 0.94 ± 0.011 | 0.917 | 1.06 ± 0.044 |
| CC1CCc2c(N3CCC(O)CC3)c(F)cc3c(=O)c(C(=O)O)cn1c23 (configuration not stated) [Nadifloxacin] | 1.13 ± 0.33 | 1.01 ± 0.031 | 0.917 | 1.04 ± 0.029 |
| O=C(Nc1cccc2c(=O)cc(-c3nnn[nH]3)oc12)c1ccc(OCCCCc2ccccc2)cc1 [Pranlukast] | 1.04 ± 0.37 | 1.01 ± 0.019 | 0.833 | 1.01 ± 0.041 |
| CCOC(=O)C1=C(C)NC(C)=C(C(=O)OCC)C1c1ccccc1/C=C/C(=O)OC(C)(C)C [Lacidipine] | 6.82 ± 2.2 | 0.671 ± 0.0078 | 0.167 | 1.11 ± 0.073 |
| NC(=O)c1cc[n+](CC2=C(C(=O)[O-])N3C(=O)[C@@H](NC(=O)[C@@H](c4ccccc4)S(=O)(=O)O)[C@H]3SC2)cc1 [Cefsulodin sodium salt] | 0.67 ± 0.22 | 1.08 ± 0.02 | 0.833 | 0.976 ± 0.034 |
| Cc1cc(C2CCCCC2)n(O)c(=O)c1 [Ciclopirox ethanolamine] | 6.61 ± 0.93 | 0.503 ± 0.058 | 0 | 1.68 ± 0.05 |
| CCCCCCCCNC(C)C(O)c1ccc(SC(C)C)cc1 (configuration not stated) [Suloctidil] | 4.23 ± 2.2 | 0.877 ± 0.029 | 0 | 1.48 ± 0.033 |
| CN[C@H]1CC[C@@H](c2ccc(Cl)c(Cl)c2)c2ccccc21 [Sertraline] | 0.914 ± 0.35 | 0.973 ± 0.035 | 0.917 | 0.969 ± 0.045 |
| C#C[C@]1(O)CC[C@H]2[C@@H]3CCC4=C(CCC(=O)C4)[C@H]3CC[C@@]21C [Norethynodrel] | 1.17 ± 0.41 | 0.9892 ± 0.0088 | 0.667 | 0.984 ± 0.06 |
| Clc1ccccc1CN1CCc2sccc2C1 [Ticlopidine hydrochloride] | 1.13 ± 0.49 | 1.09 ± 0.048 | 0.833 | 1.008 ± 0.0084 |
| CC(C)(C)NCC(O)c1ccc(O)c(CO)c1 (configuration not stated) [Salbutamol] | 1.15 ± 0.52 | 1.05 ± 0.013 | 0.833 | 1.04 ± 0.041 |
| O=c1[nH]cc(F)c(=O)[nH]1 [5-fluorouracil] | 0.802 ± 0.22 | 1.02 ± 0.042 | 0.75 | 1.024 ± 0.0061 |

| Structure (SMILES) | glomerular separation [1] | glomerular width [2] | fraction of imaged embryos annotated as normal kidney [3] | pronephric angle neck segment [4] |
| --- | --- | --- | --- | --- |
| Cc1cc(C(C)(C)C)cc(C)c1CC1=NCCN1 [Xylometazoline hydrochloride] | 1.11 ± 0.42 | 0.948 ± 0.05 | 1 | 1 ± 0.012 |
| CC(C)(C)NC[C@H](O)COc1cccc2c1CCCC2=O [(-) -Levobunolol hydrochloride] | 0.705 ± 0.17 | 1.07 ± 0.0039 | 0.917 | 0.944 ± 0.052 |
| Nc1nc(=O)[nH]cc1F [Flucytosine] | 0.784 ± 0.38 | 1.0052 ± 0.0006 | 0.75 | 1.003 ± 0.0094 |
| Cc1nc(=O)c2cc(CN(C)c3ccc(C(=O)N[C@@H](CCC(=O)O)C(=O)O)s3)ccc2[nH]1 [Raltitrexed] | 0.711 ± 0.3 | 1.08 ± 0.017 | 0.917 | 0.9802 ± 0.0082 |
| Nc1ccn([C@@H]2CS[C@H](CO)O2)c(=O)n1 [Lamivudine] | 0.982 ± 0.27 | 0.984 ± 0.042 | 0.667 | 0.987 ± 0.031 |
| C#C[C@]1(OC(C)=O)CC[C@H]2[C@@H]3CCC4=CC(=NO)CC[C@@H]4[C@H]3CC[C@@]21CC (mixture of isomers) [Norgestimate] | 2.81 ± 1.2 | 0.858 ± 0.059 | 0.0833 | 1.37 ± 0.015 |
| Nc1nc2ccc(OC(F)(F)F)cc2s1 [Riluzole hydrochloride] | 0.834 ± 0.22 | 0.964 ± 0.02 | 0.833 | 1.036 ± 0.0021 |
| NS(=O)(=O)c1cc2c(cc1Cl)N=C(CSCc1ccccc1)NS2(=O)=O [Benzthiazide] | 0.917 ± 0.25 | 0.919 ± 0.05 | 0.917 | 0.965 ± 0.028 |
| N=C(N)NCCN1CCCCCCC1 [Guanethidine sulfate] | 0.862 ± 0.46 | 1.04 ± 0.04 | 0.917 | 0.958 ± 0.035 |
| COc1ccc(-c2cc(=O)c3c(O)cc(O[C@@H]4O[C@H](CO[C@@H]5O[C@@H](C)[C@H](O)[C@@H](O)[C@H]5O)[C@@H](O)[C@H](O)[C@H]4O)cc3o2)cc1O [Diosmin] | 1.06 ± 0.42 | 0.996 ± 0.011 | 0.727 | 0.974 ± 0.032 |
| CC(CCc1ccc(O)cc1)NCCc1ccc(O)c(O)c1 (configuration not stated) [Dobutamine hydrochloride] | 0.82 ± 0.23 | 0.999 ± 0.032 | 1 | 0.997 ± 0.078 |
| CC1(C)O[C@@H]2C[C@H]3[C@@H]4C[C@H](F)C5=CC(=O)C=C[C@]5(C)[C@H]4[C@@H](O)C[C@]3(C)[C@]2(C(=O)CO)O1 [Flunisolide] | 1.26 ± 0.42 | 1.21 ± 0.018 | 0.667 | 0.92856 ± 0.0002 |
| CCOC(=O)/C=C(C)/C=C/C=C(C)/C=C/c1c(C)cc(OC)c(C)c1C [Etretinate] | 0.794 ± 0.27 | 0.831 ± 0.034 | 1 | 1.093 ± 0.01 |
| Nc1nc(F)nc2c1ncn2[C@@H]1O[C@H](CO)[C@@H](O)[C@@H]1O [Fludarabine] | 0.97 ± 0.29 | 0.997 ± 0.061 | 1 | 0.975 ± 0.025 |
| Nc1nc(=O)c2c([nH]1)NC[C@@H](CNc1ccc(C(=O)N[C@@H](CCC(=O)O)C(=O)O)cc1)N2C=O [Folinic acid calcium salt] | 0.989 ± 0.3 | 1.01 ± 0.016 | 0.583 | 0.979 ± 0.042 |
| CC(=O)O[C@]1(C(C)=O)CC[C@H]2[C@@H]3C=C(Cl)C4=CC(=O)[C@@H]5C[C@@H]5[C@]4(C)[C@H]3CC[C@@]21C [Cyproterone acetate] | 1.2 ± 0.46 | 0.931 ± 0.028 | 0.917 | 0.977 ± 0.017 |
| CC[C@H](C)C(=O)O[C@H]1CCC=C2C=C[C@H](C)[C@H](CC[C@@H]3C[C@@H](O)CC(=O)O3)[C@H]21 [Mevastatin] | 4.87 ± 2.8 | 0.798 ± 0.046 | 0 | 1.73 ± 0.056 |
| COc1cccc2c1C(=O)c1c(O)c3c(c(O)c1C2=O)C[C@@](O)(C(C)=O)C[C@@H]3O[C@H]1C[C@H](N)[C@H](O)[C@H](C)O1 [Daunorubicin hydrochloride] | 0.979 ± 0.36 | 1.03 ± 0.019 | 0.917 | 1.04 ± 0.025 |
| CCCN(CCC)C(=O)C(CCC(=O)O)NC(=O)c1ccccc1 (configuration not stated) [Proglumide] | 0.949 ± 0.28 | 1.07 ± 0.049 | 0.917 | 1.037 ± 0.006 |
